The values that follow come from PubChem BioAssay (NCATS).

Where “and” joins values, the source holds several entries; their conditions need not be identical. Equal entries are not always repeated. Results filed as inconclusive are left out. A number with no mark means an inactive call. Calls of active or inactive are those of the source. The call rests on the fitted dose curve; in most records, active means well fitted activation curve with a large enough effect in the signal ratio (not every such curve was filed as active); inconclusive means small, poorly fitted or top-dose-only effect, or a change in a side signal; inactive means flat fitted curve, though single readings scatter; the % refers to the signal ratio.
Potency means the concentration at half of the fitted maximal effect.

This assay in a line: qHTS assay for small molecule activators of the p53 signaling pathway (AID 651743). On activation: series mostly up to about 92 µM; % of control where 0% means no effect. The conditions noted are these: HCT-116 p53RE-bla, beta-lactamase FRET ratio, 16 h; activation: active compounds read high. An excerpt:
National Center for Advancing Translational Sciences [NCATS] NIH Chemical Genomics Center [NCGC] U.S. Environmental Protection Agency [EPA] National Institutes of Environmental Health Sciences [NIEHS] National Toxicology Program [NTP] Assay Overview: p53, a tumor suppressor protein, is activated following cellular insult, including DNA damage and other cellular stresses. The activation of p53 regulates cell fate by inducing DNA repair, cell cycle arrest, apoptosis, or cellular senescence. The activation of p53, therefore, is a good indicator of DNA damage and other cellular stresses. The CellSensor p53RE-bla HCT-116 cell line (Invitrogen) contains a stably integrated beta-lactamase reporter gene under control of the p53 response elements. The activation of the report gene under culture conditions can be detected by fluorescence intensity. This cell line can be used to screen chemicals in a 1536-well plate format and to identify agonists that activate p53 signaling pathway.
Assay Protocol Summary: The p53RE-bla cells were dispensed at 4,000 cells/5 ul/well in 1536-well black wall/clear bottom plates using a Multidrop dispenser. After the assay plates were incubated at a 37 C/5% CO2 incubator for 5 hours, 23 nL of compounds dissolved in DMSO, positive controls or DMSO only was transferred to the assay plate by a pin tool. The plates were incubated at 37 C for 16 hours. After 1 uL of LiveBLAzer B/G FRET substrate was added using a Flying Reagent Dispenser, the plates were incubated at room temperature for 2 hours, and fluorescence intensity was measured by an Envision plate reader.
(qHTS replaces the single test concentration by a dilution series.)
For the compound `c1ccc2occc2c1`, the activation is -0.261% and -6.48% and -3.89%.
For `Cc1ccc(O)cc1`, the activation was -3.91%.
On the same count and under the same terms, with `C1=CC2C3C=CC(C3)C2C1` (configuration not stated) the figure was -1.4%.
Consider `CC(C)C(C)(C)C(C)(C)C(C)(C)S`, for which the activation is 1.86% and -1.44%.
Consider `COc1cc(C=O)ccc1O`, for which the activation is -5.16% and -4.75%.
For `Oc1ccccc1`, the activation was -2.44% and -1.24% and 0.0138%.
On the same count and under the same terms, with `O=C(c1ccccc1)c1ccccc1` the figure was -6.89% and 0.517%.
`CCCCC(CC)COC(=O)c1ccccc1C(=O)O` (configuration not stated): the activation was -2.67% and -0.261%.
Turning to `Nc1c2ccccc2nc2ccccc12`, the Potency was 11.2 µM (active).
For `O=C(NO)c1ccccc1`, the activation was 3.57%.
As for `CC(C)(c1ccc(O)cc1)c1ccc(O)cc1`, the activation is -1.88% and -5.31% and -3.08%.
Same read-out and setting: under `Nc1cccc2c(N)cccc12` stands -3.42% and 1.45%; under `CCCCCCCCCCCCCCCC[n+]1ccccc1`, 2.82%; under `CC(C)(C)c1ccc(O)c(O)c1`, 2.58% and -2.7%.
On to `OCCOCCN1CCN(C(c2ccccc2)c2ccc(Cl)cc2)CC1` (configuration not stated), for which the activation is -1.54%.
Same read-out and setting: with `Cc1cc(C(C)(C)C)c(O)c(C(C)(C)C)c1` the figure was -3.94% and -1.07%.
Same read-out and setting: with `CN1C(=O)c2ccccc2C1=O` the figure was 8.47%; with `CCCC(=O)c1cc(O)c(O)cc1O`, -5.77%.
As to `OCc1c[nH]c2ccccc12`, the activation was -1.58%.
Take `CC(=O)OC/C=C(C)/C=C/C=C(C)/C=C/C1=C(C)CCCC1(C)C`: the activation was -8.23% and -2.69%.
Still for that read-out and setting: with `COC(=O)c1c(Cl)c(Cl)c(C(=O)OC)c(Cl)c1Cl` the figure was 1.22%; with `Brc1ccccc1-c1ccccc1`, 0.157%.
